AHR act: human AHR activation; P35869; AHR-responsive luciferase reporter cells, luminescence; activation, % at 5 µM; hit rate 2.5% among 320,000; AID 2796; in the data active means activation above about 47%;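 further: 0% = vehicle wells and 100% = reference agonist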
ADAM17 inh: ADAM17 inhibition, QFRET primary screen | AID 720648 | P78536 | recombinant ADAM17, EDANS/DABCYL FRET peptide cleavage | hit rate 0.83% among 370,000 | inhibition, % at 6.95 µM;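 active means inhibition above the mean of compounds lying between control limits plus 3 SD, set per campaign, cut at about 8.5% in these data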;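 further: 0% = DMSO-only wells as the low control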
proKLK7 act: activators of human kallikrein-7 zymogen | purified proKLK7, EDANS-DABCYL substrate fluorescence; 100% is mature enzyme control, 0% vehicle | activation, % at 7 µM | hit rate 0.9% among 370,000;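 active means activation above the mean of all tested compounds plus 3 SD, computed per campaign excluding outliers beyond control limits, cut at about 13% in these data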
rCAG RNA binder: binds r(CAG) RNA repeats; hit rate 1.3% among 370,000; r(CAG) RNA repeat, TO-PRO-1 dye displacement fluorescence; inhibition, % at 3 µM; AID 651821;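 active means inhibition above the plate cutoff, the mean of all test compounds on that plate plus 3 SD, cut at about 35% in these data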;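 further: 0% = DMSO alone and 100% = 100 µM mitoxantrone as full dye displacement; higher means more dye released from RNA so lower well fluorescence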
GRIN3A LBD mod: NR3A (human) ligand-binding domain modulation. hit rate 2.5% among 340,000. NR3A LBD differential scanning fluorimetry, Tm shift; 0% = protein alone, 100% = glycine-bound protein. AID 1259313. Tm shift relative to glycine control, % at 25 µM;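 active means melting temperature shift of at least 10% of the positive control shift, at one fixed dose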
ADAM10 inh: inhibits human ADAM10; O14672; recombinant ADAM10, EDANS/DABCYL FRET peptide cleavage, 3 h; inhibition, % at 7 µM; hit rate 0.62% among 370,000; AID 720582;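 active means inhibition above a per-campaign cutoff equal to the mean of compounds falling between control-based bounds plus 3 SD, cut at about 20% in these data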;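 further: 0% = DMSO wells while the 100% control is not disclosed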
Target sequence (O14672 214-748 limits assumed): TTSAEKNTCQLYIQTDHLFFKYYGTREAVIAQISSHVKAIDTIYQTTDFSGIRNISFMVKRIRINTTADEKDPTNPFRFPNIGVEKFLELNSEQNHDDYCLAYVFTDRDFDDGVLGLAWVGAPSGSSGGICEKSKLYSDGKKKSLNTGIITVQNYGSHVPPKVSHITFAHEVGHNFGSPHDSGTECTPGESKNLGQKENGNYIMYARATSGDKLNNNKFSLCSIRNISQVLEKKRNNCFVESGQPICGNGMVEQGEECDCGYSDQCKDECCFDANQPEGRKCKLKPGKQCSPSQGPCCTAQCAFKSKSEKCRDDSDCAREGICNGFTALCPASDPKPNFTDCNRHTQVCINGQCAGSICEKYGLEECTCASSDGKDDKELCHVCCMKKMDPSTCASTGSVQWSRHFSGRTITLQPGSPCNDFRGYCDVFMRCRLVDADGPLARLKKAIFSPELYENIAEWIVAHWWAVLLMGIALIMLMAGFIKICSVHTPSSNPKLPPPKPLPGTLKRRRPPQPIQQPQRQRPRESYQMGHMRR
proKLK7 act conf: proKLK7 activation, confirmation; shares compounds with proKLK7 act; purified proKLK7, EDANS-DABCYL substrate fluorescence; scaled: vehicle 0, mature enzyme 100; activation, % at 7 µM; hit rate 68% among 3,200; AID 686949;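 active means activation, as change over the incubation, above the mean of all tested compounds plus 3 SD, cut at about 13% in these data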
EDANS interfere: counter-screen for kallikrein-7 activators: EDANS-DABCYL optical interference. shares compounds with proKLK7 act. EDANS-DABCYL substrate fluorescence interference, no enzyme, 4 h; solvent 0%, active enzyme control 100%. activation, % at 7 µM. hit rate 80% among 3,200;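 active means activation above the all-compound mean plus 3 SD, ignoring values outside control-based bounds, cut at about 4.8% in these data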;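 further: value is the 4 h activation minus the activation read at time zero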
K7 EDANS ctr: EDANS fluorescence interference in dose response, no enzyme; shares compounds with proKLK7 act; EDANS-DABCYL peptide fluorescence interference; EC50, µM; hit rate 20% among 250; AID 720493;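 active means compounds that raise the fluorescence signal in this interference counterscreen, with EC50 at or below 10 µM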;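 further: intact quenched peptide substrate alone read at 355 nm excitation and 520 nm emission; signal is fluorescence gain from T0 to T4 after four hours at room temperature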
* hit, by the source's call; i = inactive; x = no result given. Rows were chosen to be rich in hits. Some 7% of all compounds tested hit in one or more screens of this group.

SMILES	AHR act	ADAM17 inh	proKLK7 act	rCAG RNA binder	GRIN3A LBD mod	ADAM10 inh	proKLK7 act conf	EDANS interfere	others
CNC(=O)c1cc2c(=O)n3cccc(C)c3nc2n(C(C)C)c1=N	5	i	91*	0	1	i	71*	71*
CC1(C)Cc2c(sc(NC(=O)c3ccc(S(=O)(=O)N4CCCCCC4)cc3)c2C(N)=O)C(C)(C)N1	-5	-18	31*	0	-1	-32	33*	31*
CC(=O)c1cc(-c2ccccc2)n(CC(=O)NCc2ccccc2Cl)c1C	x	2	0	5	x	1	x	x
CCOc1c2ccoc2nc2c(OC)c(OC)ccc12	1	-279	13*	-2	-3	i	9	14*
COc1ccc(C2Nc3ccccc3C(=O)N2NS(=O)(=O)c2ccccc2)cc1OC (stereo not given)	3	-82	17*	-2	-3	-241	4	9.0*
Cc1c(O)cnc2nn(-c3ccccc3)c(=N)n12	x	i	40*	0	x	i	17*	17*
COc1ccccc1NC(=O)OCC#CCOC(=O)Nc1ccccc1OC	4	4	0	-4	-10	14	x	x
C=CCN(Cc1ccc2c(c1)OCO2)C(C#CCCCC)C(C)C (stereo not given)	x	-2	x	x	x	-1	x	x
COC(=O)[C@]12C[C@H](CC(=O)NCCc3ccccc3OC)C(=O)N(Cc3ccco3)C1=C[C@H](C1CCCC1)O[C@@H]2C	x	2	0	1	x	6	x	x
CNc1nc(-c2ccccc2)c2sccc2n1	x	-434	26*	-1	x	i	16*	20*
C=CCOc1ccc2c(OC)c3ccoc3nc2c1OC	-4	-268	19*	-1	-1	i	-6	-17
COC(=O)C[C@H]1CC[C@@H]2[C@H](COc3ccc(NC(=O)NCc4ccccc4)cc3C(=O)N2C)O1	x	-7	0	1	x	-3	x	x
CSCCNC(=O)C1(C)CCN1C(=O)CCc1ccccc1 (stereo not given)	x	-5	16*	0	x	0	0	0
O=C(CSc1nncs1)Nc1nccs1	2	0	0	0	-1	-3	x	x
CN(CC(=O)Nc1ccc(F)c(F)c1F)C(=O)CN1C(=O)C2CCCCC2C1=O (stereo not given)	1	-1	0	-5	-3	-11	x	x
CCCOc1cccc(C2C(C(=O)c3cccs3)=C(O)C(=O)N2CCN2CCOCC2)c1 (stereo not given)	1	-7	0	9	0	-3	x	x
O=C(NCCO)Nc1ccc2nsnc2c1	4	-150	22*	1	1	i	40*	41*
O=[N+]([O-])c1cncc2[nH]cnc12	x	0	0	3	x	0	x	x
COc1ccc(Br)cc1S(=O)(=O)NCCN1CCOCC1	2	5	42*	5	0	10	0	0
CCOC(=O)CSc1nc2nc(Cl)c(Cl)nc2[nH]1	x	i	36*	1	x	i	30*	31*
COc1ccc2c(CN3CCCCC3)cc(=O)oc2c1	x	-189	23*	0	x	i	3	1
NS(=O)(=O)c1ccc(NC(=S)NC(=O)c2ccc(Br)o2)cc1	3	-6	0	-1	5	-6	x	x
Cc1ccc(NC(=O)CN(C)C(=O)CSc2nccn2C)cc1	7	3	0	2	3	5	x	x
c1ccc(Nc2c(-c3ccco3)nc3ccccn23)cc1	10	-436	16*	4	-3	i	68*	72*
Cc1ccccc1NC(=O)CN1C(=O)S/C(=C\c2ccc(-c3cc(C(=O)O)ccc3C)o2)C1=O	x	-2	0	10	-13	-6	x	x
SMILES	AHR act	ADAM17 inh	proKLK7 act	rCAG RNA binder	GRIN3A LBD mod	ADAM10 inh	proKLK7 act conf	EDANS interfere	others
COc1ccc(-c2ncccc2OC(=O)C23CC4CC(CC(C4)C2)C3)cc1OC	7	-138	18*	-5	-5	i	12	8.2*
O=C(NC1CCC1)c1ccc(C#Cc2cccc(F)c2)nc1	x	-1	-1	1	x	-1	x	x
Cc1cc(=O)oc2c(C)c(OC(=O)c3ccco3)ccc12	2	-31	85*	-4	-1	-109	601*	620*
Cc1ccc(S(=O)(=O)NCCc2cn3nc(C)c(C)nc3n2)cc1C	-2	-461	58*	-1	1	i	41*	49*
CNS(=O)(=O)c1ccc2c3c(cccc13)C(=O)N2	x	-341	49*	5	-2	i	61*	72*
CN(C)/C=N/c1nc2nccc(-c3cccs3)n2n1	75*	i	85*	1	-3	i	67*	79*
CCN(C[C@H]1N[C@@](CC)(C(=O)OC)[C@H]2C(=O)N(C)C(=O)[C@@H]12)S(=O)(=O)c1ccc(F)cc1	-1	-5	-1	0	1	-9	x	x
COc1cccc2c1C(=O)O/C2=C/c1ccc2c(c1)OCO2	21	-29	16*	3	x	-89	-237	-177
O=C(NC1CCCCN(Cc2cccc(Cl)c2)C1=O)c1ccccc1 (stereo not given)	x	1	1	-2	x	8	x	x
COc1cc(/C=C/C(=O)OCC(=O)Nc2ccc3c(c2)OCCO3)ccc1OCC#N	-3	-22	38*	-1	0	-253	128*	110*
O=C(CCc1nc(-c2ccc(F)cc2)no1)Nc1cccc(C(=O)NC2CC2)c1	2	-3	0	-1	3	-10	x	x
CC1=C[C@@H]2[C@H]3C(=O)N(Cc4ccccc4)C(=O)[C@H]3[C@@H]1[C@@H]1O[C@@]3(C(=O)N(C)c4ccccc43)C3=C(CCCC3=O)N21	x	-2	1	4	x	-4	x	x
COc1ccc(Nc2nc(-c3ccccc3F)nc3ccccc23)cc1OC	15	-1	1	3	-1	-1	x	x
CNC(=O)c1cccc(NC(=O)CCCNC(=O)c2ccc(Cl)cc2)c1	4	-2	0	-2	-2	-4	x	x
Cc1nn(-c2ccccc2)c2c1cc1c(=O)n(C)c(=O)nc-1n2-c1ccccc1F	9	-345	13*	-1	-1	i	18*	9.1*	K7 EDANS ctr=>70
CCC1CCCCN1CCCCOc1cccc(Cl)c1 (stereo not given)	0	0	0	-1	0	7	x	x
CC(=O)Nc1ccc(NC(=O)c2cc(-n3cnnc3)ccc2Cl)cc1	-1	-3	0	3	-1	-7	x	x
